# Whole data set: some 2,900 compounds, median “NF-kB SEAP reporter activity, fold change vs agonist alone” near 0.99, cut for the highest 2% near 2.6. Shown is part of a subset that was picked to be rich in the highest values.
# Legend:
# [1] = test system: RAW-Dual; test: NF-kB SEAP reporter activity, fold change vs agonist alone; cytotoxicity flag (confluency mask): not cytotoxic; higher = enhanced NF-kB activity
# How it was run: (§1)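 Supernatant from RAW-Dual macrophages was read after 20 hours for IRF by QuantiLuc luminescence and for NF-κB by QuantiBlue absorbance at 620 nm. The cells (50,000 cells/well in DMEM, 384-well plates, 37 °C, 5% CO2) had received 50 nL of library stock by pin tool and, 1 h later, a PRR agonist. Reporter activity is expressed relative to agonist-alone wells as fold change, and wells were flagged cytotoxic if IncuCyte confluency was under 70% of agonist controls in both mask sets.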
# [2] = test system: RAW-Dual; test: NF-kB SEAP reporter activity, fold change vs agonist alone; higher = enhanced NF-kB activity
# How it was run: as §1
# [3] = test system: RAW-Dual; test: NF-kB SEAP reporter activity, fold change vs agonist alone; cytotoxicity flag (confluency mask): cytotoxic (confluency <70% of control); higher = enhanced NF-kB activity
# How it was run: as §1
# [4] = agonist: ODN 1826 (TLR9) 0.5 ug/mL
# [5] = agonist: Pam2CSK4 (TLR2/6) 0.1 ug/mL
# [6] = agonist: Pam3CSK4 (TLR2/1) 0.1 ug/mL
# [7] = library stock concentration (final ~1000-fold dilution): 10 mM, cytotoxicity flag (confluency mask): not cytotoxic, agonist: MPLA (TLR4) […]
# [8] = library stock concentration (final ~1000-fold dilution): 10 mM, cytotoxicity flag (confluency mask): not cytotoxic, agonist: Imiquimod (TLR7) […]
structure (smiles),measurement,setting,value
Cc1cc(-c2ccnc3cc(O)ccc23)ccc1O (library stock concentration (final ~1000-fold dilution): .1 mM),NF-kB SEAP reporter activity,[1]; agonist: LPS (TLR4) 0.1 ug/mL,3.3
same,NF-kB SEAP reporter activity,[1]; [4],1.31
same,NF-kB SEAP reporter activity,[1]; [5],1.32
same,NF-kB SEAP reporter activity,[1]; [6],1.41
COc1ccc2c(-c3ccc(O)c(C)c3)ccnc2c1 (library stock concentration (final ~1000-fold dilution): .1 mM),NF-kB SEAP reporter activity,[1]; agonist: LPS (TLR4) 0.1 ug/mL,1.1
same,NF-kB SEAP reporter activity,[1]; [4],1.07
same,NF-kB SEAP reporter activity,[1]; [5],0.664
same,NF-kB SEAP reporter activity,[1]; [6],0.85
CC(NCc1ccc(OCc2cccc(F)c2)cc1)C(N)=O (centres undefined),NF-kB SEAP reporter activity,[2]; [7],1.07
CC(NCc1ccc(OCc2cccc(F)c2)cc1)C(N)=O (centres undefined) (library stock concentration (final ~1000-fold dilution): 10 mM),NF-kB SEAP reporter activity,[1]; agonist: LPS (TLR4) 0.1 ug/mL,1.32
same,NF-kB SEAP reporter activity,[1]; [4],0.933
same,NF-kB SEAP reporter activity,[1]; [5],1.16
same,NF-kB SEAP reporter activity,[1]; [6],0.745
FC(F)c1nc2ccccc2n1-c1nc(N2CCOCC2)nc(N2CCOCC2)n1,NF-kB SEAP reporter activity,[2]; [8],1.77
same,NF-kB SEAP reporter activity,[2]; [7],1.32
Nc1cc(C(F)(F)F)c(-c2nc(N3CCOCC3)nc(N3CCOCC3)n2)cn1,NF-kB SEAP reporter activity,[2]; [8],0.783
same,NF-kB SEAP reporter activity,[2]; [7],1.11
Nc1cc(C(F)(F)F)c(-c2cc(N3CCOCC3)nc(N3CCOCC3)n2)cn1 (library stock concentration (final ~1000-fold dilution): 10 mM),NF-kB SEAP reporter activity,[1]; agonist: LPS (TLR4) 0.1 ug/mL,2.59
same,NF-kB SEAP reporter activity,[1]; [4],2.07
same,NF-kB SEAP reporter activity,[1]; [5],1.49
same,NF-kB SEAP reporter activity,[1]; [6],0.904
FC(F)c1nc2ccccc2n1-c1nc(N2CCOCC2)nc(N2CCOCC2)n1 (library stock concentration (final ~1000-fold dilution): 10 mM),NF-kB SEAP reporter activity,[1]; agonist: LPS (TLR4) 0.1 ug/mL,2.13
same,NF-kB SEAP reporter activity,[1]; [4],0.832
same,NF-kB SEAP reporter activity,[1]; [5],0.936
same,NF-kB SEAP reporter activity,[1]; [6],0.767
Nc1cc(C(F)(F)F)c(-c2cc(N3CCOCC3)nc(N3CCOCC3)n2)cn1,NF-kB SEAP reporter activity,[2]; [8],1.71
same,NF-kB SEAP reporter activity,[2]; [7],1.63
Nc1cc(C(F)(F)F)c(-c2nc(N3CCOCC3)nc(N3CCOCC3)n2)cn1 (library stock concentration (final ~1000-fold dilution): 10 mM),NF-kB SEAP reporter activity,[1]; agonist: LPS (TLR4) 0.1 ug/mL,0.943
same,NF-kB SEAP reporter activity,[1]; [4],0.711
same,NF-kB SEAP reporter activity,[1]; [5],0.402
same,NF-kB SEAP reporter activity,[1]; [6],0.503
COc1cc2ncnc(Nc3ccc(F)c(Cl)c3)c2cc1OCCCN1CCOCC1.Cl,NF-kB SEAP reporter activity,[2]; [7],1.29
COc1cc2ncnc(Nc3ccc(F)c(Cl)c3)c2cc1OCCCN1CCOCC1.Cl (library stock concentration (final ~1000-fold dilution): 10 mM),NF-kB SEAP reporter activity,[1]; agonist: LPS (TLR4) 0.1 ug/mL,1.23
same,NF-kB SEAP reporter activity,[1]; [4],0.277
same,NF-kB SEAP reporter activity,[1]; [5],0.967
same,NF-kB SEAP reporter activity,[1]; [6],0.737
CN1C(=O)c2sccc2N(C)c2nc(Nc3ccc(S(N)(=O)=O)cc3)ncc21,NF-kB SEAP reporter activity,[2]; [8],1.86
same,NF-kB SEAP reporter activity,[2]; [7],2.45
CN1CCN(Cc2ccc(Nc3ncc(Cl)c(Nc4ccccc4S(=O)(=O)N(C)C)n3)cc2)CC1 (library stock concentration (final ~1000-fold dilution): 2 mM),NF-kB SEAP reporter activity,[3]; agonist: LPS (TLR4) 0.1 ug/mL,0.331
same,NF-kB SEAP reporter activity,[3]; [4],1.3
same,NF-kB SEAP reporter activity,[3]; [5],0.245
same,NF-kB SEAP reporter activity,[3]; [6],1.08
Nc1nc(Nc2ccc(S(N)(=O)=O)cc2)nn1C(=O)c1c(F)cccc1F,NF-kB SEAP reporter activity,"[2]; library stock concentration (final ~1000-fold dilution): 10 mM, cytotoxicity flag (confluency mask): cytotoxic (confluency <70% of control), agonist: Imiquimod (TLR7) […]",1.97
same,NF-kB SEAP reporter activity,"[2]; library stock concentration (final ~1000-fold dilution): 10 mM, cytotoxicity flag (confluency mask): cytotoxic (confluency <70% of control), agonist: MPLA (TLR4) […]",1.36
CN1CCN(Cc2ccc(Nc3ncc(Cl)c(Nc4ccccc4S(=O)(=O)N(C)C)n3)cc2)CC1,NF-kB SEAP reporter activity,"[2]; library stock concentration (final ~1000-fold dilution): 2 mM, cytotoxicity flag (confluency mask): cytotoxic (confluency <70% of control), agonist: Imiquimod (TLR7) […]",1.37
same,NF-kB SEAP reporter activity,"[2]; library stock concentration (final ~1000-fold dilution): 2 mM, cytotoxicity flag (confluency mask): cytotoxic (confluency <70% of control), agonist: MPLA (TLR4) […]",0.961
CN1C(=O)c2sccc2N(C)c2nc(Nc3ccc(S(N)(=O)=O)cc3)ncc21 (library stock concentration (final ~1000-fold dilution): 10 mM),NF-kB SEAP reporter activity,[1]; agonist: LPS (TLR4) 0.1 ug/mL,5.75
same,NF-kB SEAP reporter activity,[1]; [4],3.02
same,NF-kB SEAP reporter activity,[1]; [5],1.22
same,NF-kB SEAP reporter activity,[1]; [6],2.56
Nc1nc(Nc2ccc(S(N)(=O)=O)cc2)nn1C(=O)c1c(F)cccc1F (library stock concentration (final ~1000-fold dilution): 10 mM),NF-kB SEAP reporter activity,[3]; agonist: LPS (TLR4) 0.1 ug/mL,0.637
same,NF-kB SEAP reporter activity,[3]; [4],1.29
same,NF-kB SEAP reporter activity,[3]; [5],0.632
same,NF-kB SEAP reporter activity,[3]; [6],0.864
